From PubChem BioAssay (Tox21)
Values without a mark were called inactive. Inconclusive results are not listed. Where a call stands in place of a potency, no number is given. Active and inactive are the calls of the source. Unless noted, the call rests on the fitted dose curve.

Assays:
[1] = qHTS assay to identify small molecule agonists of the sonic hedgehog signaling (Shh) pathway (AID 1259368);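 further: NIH/3T3-derived 3T3Gli1-Luc cells carrying a stable Gli1-driven firefly luciferase reporter; series mostly up to about 92 µM; nearly all actives have a fitted effect of over 15% in size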
Method in brief: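 3T3Gli1-Luc (NIH/3T3 clone, stable Gli1-Luc); 4 hr pre-incubation, then cpd in DMSO 24 hr, 37 C/5% CO2; luciferase reagent 30 min RT; luminescence.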

[2] = qHTS assay to identify small molecule antagonists of the sonic hedgehog signaling (Shh) pathway (AID 1259369); further: nearly all actives have a fitted effect of over 45% in size; further: potency means the concentration at half of the fitted maximal effect
Method in brief: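 3T3Gli1-Luc, conditioned-medium-stimulated, 24hr cpd, 37C/5% CO2; Gli1-driven firefly Luc luminescence after 30min RT with luciferase reagent. Cells plated 4hr before cpd.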

[3] = qHTS assay to identify small molecule agonists of the androgen receptor (AR) signaling pathway in the presence of an antagonist - cell viability counter screen (AID 1259379; active means well fitted curve in the direction sought with a large enough effect in the repeat runs; an effect the other way counts as inactive or inconclusive;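 further: MDA-kb2 human breast cancer cells carrying an MMTV luciferase reporter; series mostly up to about 92 µM; nearly all actives have a fitted effect of over 25% in size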)
Method in brief: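 Cells: MDA-kb2 (MMTV-luc, AR and GR elements), 3,000/well, 5 hr settle. Added: nilutamide 3.0uM final, then compounds (15 conc.). Incubation: 16 hr, 37C, no CO2. Read-out: CellTiter-Fluor, 1 hr, fluorescence.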

[4] = qHTS assay to identify small molecule agonists of the estrogen receptor beta (ER-beta) signaling pathway - cell viability counter screen (AID 1259380; active means well fitted curve in the direction sought with a large enough effect in the repeat runs; an effect the other way counts as inactive or inconclusive; further: nearly all actives have a fitted effect of over 30% in size; further: potency means the concentration at half of the fitted maximal effect)
Method in brief: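 HEK293T ER-beta-UAS-bla; 2% CS-FBS; 6 hr pre-plate, 16 hr cpd at 37C/5% CO2; LiveBLAzer read first, then CellTiter-Glo 30 min RT, luminescence.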

[5] = qHTS assay to identify small molecule antagonists of the estrogen receptor beta (ER-beta) signaling pathway - cell viability counter screen (AID 1259382; active means well fitted curve in the direction sought with a large enough effect in the repeat runs; an effect the other way counts as inactive or inconclusive;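 further: HEK293T cells carrying ER-beta-UAS-bla reporter stimulated with estradiol; series mostly up to about 92 µM; nearly all actives have a fitted effect of over 55% in size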)
Method in brief: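 Cells: ER-beta-UAS-bla HEK293T, 2,000/well, 2% CS-FBS, 6 hr settle. Cpd + E2 (1nM final), 16 hr, 37C/5% CO2. Bla FRET substrate 2 hr RT, then CellTiter-Glo 30 min RT, luminescence.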

[6] = biological target: Estrogen receptor (Homo sapiens) (UniProt P03372); test: qHTS assay to identify small molecule agonists of the estrogen receptor alpha (ER-alpha) signaling pathway in the presence of an antagonist (AID 1259383); further: top concentration of the series differs between compounds; nearly all actives have a fitted effect of over 15% in size
Estrogen receptor (Homo sapiens), sequence (P03372 whole entry, looked up): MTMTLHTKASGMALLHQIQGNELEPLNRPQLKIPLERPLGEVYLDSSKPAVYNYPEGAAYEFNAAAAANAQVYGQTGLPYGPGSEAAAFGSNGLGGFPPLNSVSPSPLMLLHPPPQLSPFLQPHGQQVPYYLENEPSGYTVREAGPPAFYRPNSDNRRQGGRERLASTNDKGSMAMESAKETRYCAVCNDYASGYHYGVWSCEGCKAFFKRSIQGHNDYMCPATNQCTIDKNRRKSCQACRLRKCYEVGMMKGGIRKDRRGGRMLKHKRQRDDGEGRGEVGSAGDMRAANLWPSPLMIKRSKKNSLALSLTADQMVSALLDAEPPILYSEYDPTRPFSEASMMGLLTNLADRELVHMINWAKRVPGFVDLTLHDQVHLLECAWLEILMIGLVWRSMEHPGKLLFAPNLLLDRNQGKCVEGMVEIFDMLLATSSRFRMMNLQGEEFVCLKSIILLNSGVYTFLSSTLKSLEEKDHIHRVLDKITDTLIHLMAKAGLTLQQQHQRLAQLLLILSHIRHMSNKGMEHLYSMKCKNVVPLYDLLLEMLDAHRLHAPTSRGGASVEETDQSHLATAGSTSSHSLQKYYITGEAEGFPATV
Method in brief: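 VM7Luc4E2, endog. ER-alpha + 4×ERE-luc; charcoal-stripped FBS, phenol red-free, 5 d; 24hr plating; +10.0nM ICI-182,780 (final); cpds 15 conc, 22hr, 37C/5% CO2; ONE-Glo luminescence.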

[7] = qHTS assay to identify small molecule agonists or antagonists of the thyroid stimulating hormone receptor (TSHR) signaling pathway - wild type cell line counter screen (AID 1259384)
Method in brief: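 Counter screen in untransfected Hek293: compounds (15-point titration, triplicate) plus phosphodiesterase inhibitor Ro20-1724 added after 18 h plating; 30 min RT. Intracellular cAMP via competitive d2/cryptate immunoassay, 1 h incubation.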

[8] = biological target: Thyrotropin receptor (Homo sapiens) (UniProt P16473); test: qHTS assay to identify small molecule antagonists of the thyroid stimulating hormone receptor (TSHR) signaling pathway (AID 1259385); further: nearly all actives have a fitted effect of over 20% in size
Thyrotropin receptor (Homo sapiens), sequence (P16473 whole entry, looked up): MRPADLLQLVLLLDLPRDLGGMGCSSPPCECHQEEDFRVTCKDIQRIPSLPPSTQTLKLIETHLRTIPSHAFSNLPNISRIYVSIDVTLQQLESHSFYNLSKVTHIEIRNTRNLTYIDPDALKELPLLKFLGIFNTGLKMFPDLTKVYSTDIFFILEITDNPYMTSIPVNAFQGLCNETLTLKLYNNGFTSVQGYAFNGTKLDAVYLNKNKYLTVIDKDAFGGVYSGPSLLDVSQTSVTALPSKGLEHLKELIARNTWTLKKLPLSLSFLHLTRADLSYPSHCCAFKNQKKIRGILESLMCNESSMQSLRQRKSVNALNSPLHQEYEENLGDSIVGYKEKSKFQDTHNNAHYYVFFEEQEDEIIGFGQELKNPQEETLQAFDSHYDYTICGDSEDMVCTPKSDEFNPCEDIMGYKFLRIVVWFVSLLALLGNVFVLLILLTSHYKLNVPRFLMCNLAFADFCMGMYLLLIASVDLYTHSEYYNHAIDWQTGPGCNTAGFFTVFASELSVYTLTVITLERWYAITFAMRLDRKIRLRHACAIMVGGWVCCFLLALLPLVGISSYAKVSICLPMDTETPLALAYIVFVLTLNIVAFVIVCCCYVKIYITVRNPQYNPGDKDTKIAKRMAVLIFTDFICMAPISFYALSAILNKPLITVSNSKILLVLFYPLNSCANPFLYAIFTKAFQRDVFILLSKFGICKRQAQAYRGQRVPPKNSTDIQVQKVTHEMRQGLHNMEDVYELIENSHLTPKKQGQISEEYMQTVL
Method in brief: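 Antagonist mode: compound-treated TSHR-expressing HEK293 cells were stimulated with 1.5 ng/mL TSH (final) in presence of Ro20-1724 for 30 min at RT. HTRF cAMP detection after 1 h; each compound tested at 15 concentrations, triplicate.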

[9] = qHTS assay to identify small molecule agonists of the estrogen receptor alpha (ER-alpha) signaling pathway in the presence of an antagonist - cell viability counter screen (AID 1259386; active means well fitted curve in the direction sought with a large enough effect in the repeat runs; an effect the other way counts as inactive or inconclusive;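 further: series mostly up to about 92 µM; cells exposed to compounds for 22 h at 37 °C before the viability read; nearly all actives have a fitted effect of over 30% in size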)
Method in brief: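 VM7Luc4E2, stripped-serum pre-culture 5 d; 24hr plating; +ICI-182,780 10.0nM final; cpds 15 conc, 22hr, 37C/5% CO2; CellTiter-Fluor added at 21hr, fluorescence 1hr later.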

[10] = biological target: Progesterone receptor (Homo sapiens) (UniProt P06401); test: qHTS assay to identify small molecule antagonists of the progesterone receptor (PR) signaling pathway (AID 1346795; active means well fitted inhibition curve with a large enough effect in the signal ratio in the repeat runs, not every such curve was filed as active; the % refers to the signal ratio; further: potency means the concentration at half of the fitted maximal effect)
Progesterone receptor (Homo sapiens), sequence (P06401 whole entry, looked up): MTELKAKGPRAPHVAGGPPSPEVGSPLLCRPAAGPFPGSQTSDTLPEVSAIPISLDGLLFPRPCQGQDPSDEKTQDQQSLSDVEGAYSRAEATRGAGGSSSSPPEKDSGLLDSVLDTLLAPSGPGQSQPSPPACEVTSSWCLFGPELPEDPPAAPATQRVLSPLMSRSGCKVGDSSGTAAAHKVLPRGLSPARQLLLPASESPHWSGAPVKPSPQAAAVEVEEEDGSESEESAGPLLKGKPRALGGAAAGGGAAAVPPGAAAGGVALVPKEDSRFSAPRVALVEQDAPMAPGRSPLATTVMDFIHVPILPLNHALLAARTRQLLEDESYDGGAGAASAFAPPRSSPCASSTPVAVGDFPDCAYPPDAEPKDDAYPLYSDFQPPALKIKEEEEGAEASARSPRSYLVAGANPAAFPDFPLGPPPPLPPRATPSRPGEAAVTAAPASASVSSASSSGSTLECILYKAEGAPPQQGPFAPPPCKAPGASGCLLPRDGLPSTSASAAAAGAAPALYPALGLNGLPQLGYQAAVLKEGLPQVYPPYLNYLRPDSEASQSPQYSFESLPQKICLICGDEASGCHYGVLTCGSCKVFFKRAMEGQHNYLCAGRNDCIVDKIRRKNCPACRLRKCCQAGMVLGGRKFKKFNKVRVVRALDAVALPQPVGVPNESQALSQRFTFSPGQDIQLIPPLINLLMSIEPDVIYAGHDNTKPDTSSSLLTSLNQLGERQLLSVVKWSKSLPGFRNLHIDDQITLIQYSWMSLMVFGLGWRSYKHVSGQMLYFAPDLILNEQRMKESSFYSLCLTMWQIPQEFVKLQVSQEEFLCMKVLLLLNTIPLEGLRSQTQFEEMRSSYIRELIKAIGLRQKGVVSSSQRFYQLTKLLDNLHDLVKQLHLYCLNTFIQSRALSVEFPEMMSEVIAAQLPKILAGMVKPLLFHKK
Method in brief: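 PR-UAS-bla HEK293T cells with beta-lactamase reporter under UAS control, in 2% charcoal-stripped FBS, treated with compounds plus 1 nM promegestone (R5020, final) for 16 hr at 37C. Read-out: FRET beta-lactamase substrate fluorescence after 2 hr at room temperature.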

[11] = qHTS assay to identify small molecule antagonists of the progesterone receptor (PR) signaling pathway - cell viability counter screen (AID 1346798; active means well fitted curve in the direction sought with a large enough effect in the repeat runs; an effect the other way counts as inactive or inconclusive; further: series mostly up to about 92 µM; nearly all actives have a fitted effect of over 50% in size)
Method in brief: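 PR-UAS-bla HEK293T cells, 3,000/well in 2% charcoal-stripped FBS medium, dosed with compounds plus R5020 agonist and incubated 16 h at 37C. Viability then measured in the same wells by CellTiter-Glo luminescence after 30 min at RT.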

[12] = qHTS assay to identify small molecule agonists of the progesterone receptor (PR) signaling pathway - cell viability counter screen (AID 1346799); further: nearly all actives have a fitted effect of over 45% in size
Method in brief: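 Counter screen in the PR-UAS-bla HEK293T wells (2% charcoal-stripped FBS, 16 h compound exposure at 37 C) after the bla read. CellTiter-Glo added, 30 min at room temperature, luminescence read as cell viability.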

[13] = qHTS assay to identify small molecule antagonists of the TGF-beta/Smad signaling pathway - cell viability counter screen (AID 1346824; active means well fitted curve in the direction sought with a large enough effect in the repeat runs; an effect the other way counts as inactive or inconclusive; further: nearly all actives have a fitted effect of over 50% in size)
Method in brief: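 Cytotoxicity counter-screen run in the same wells as the beta-lactamase Smad reporter read: CellTiter-Glo luminescence after 30 min at room temperature. HEK 293T SBE-bla cells had 5 hr compound exposure at 37 C with TGF-beta1 (0.25 ng/mL stock).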

[14] = qHTS assay to identify small molecule agonists of the TGF-beta/Smad signaling pathway - cell viability counter screen (AID 1346829; active means well fitted curve in the direction sought with a large enough effect in the repeat runs; an effect the other way counts as inactive or inconclusive; further: top concentration of the series differs between compounds; nearly all actives have a fitted effect of over 45% in size)
Method in brief: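 Luminescence from CellTiter-Glo, read after a 30 min room-temperature incubation, gives cell viability of SBE-bla HEK 293T cells treated 5 hr with compounds at 37 C.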

[15] = qHTS assay to identify small molecule agonists of the TGF-beta/Smad signaling pathway (AID 1346859; active means well fitted activation curve with a large enough effect in the signal ratio in the repeat runs, not every such curve was filed as active; the % refers to the signal ratio; further: series mostly up to about 77 µM)
Method in brief: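 SBE-bla HEK293T cells plated overnight, then compound exposure for 5 h at 37 C. Beta-lactamase reporter read with LiveBLAzer B/G FRET substrate after 2 h at room temperature, fluorescence at 405 nm excitation, 460/530 nm emission.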

[16] = biological target: Progesterone receptor (Homo sapiens) (UniProt P06401); test: qHTS assay to identify small molecule agonists of the progesterone receptor (PR) signaling pathway (AID 1346784); further: nearly all actives have a fitted effect of over 30% in size
Method in brief: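 PR-UAS-bla HEK 293T cells (beta-lactamase reporter under UAS) in 2% charcoal-stripped FBS, dosed with 23 nL compound after 6 hr, incubated 16hr at 37C. LiveBLAzer B/G FRET substrate added, fluorescence read after 2 hours.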

[17] = biological target: Thyrotropin-releasing hormone receptor (Homo sapiens) (UniProt P34981); test: qHTS assay to identify small molecule antagonists of the thyrotropin-releasing hormone receptor (TRHR) signaling pathway (AID 1346877; active means well fitted inhibition curve with a large enough effect in the repeat runs, not every such curve was filed as active; further: series mostly up to about 51 µM)
Thyrotropin-releasing hormone receptor (Homo sapiens), sequence (P34981 whole entry, looked up): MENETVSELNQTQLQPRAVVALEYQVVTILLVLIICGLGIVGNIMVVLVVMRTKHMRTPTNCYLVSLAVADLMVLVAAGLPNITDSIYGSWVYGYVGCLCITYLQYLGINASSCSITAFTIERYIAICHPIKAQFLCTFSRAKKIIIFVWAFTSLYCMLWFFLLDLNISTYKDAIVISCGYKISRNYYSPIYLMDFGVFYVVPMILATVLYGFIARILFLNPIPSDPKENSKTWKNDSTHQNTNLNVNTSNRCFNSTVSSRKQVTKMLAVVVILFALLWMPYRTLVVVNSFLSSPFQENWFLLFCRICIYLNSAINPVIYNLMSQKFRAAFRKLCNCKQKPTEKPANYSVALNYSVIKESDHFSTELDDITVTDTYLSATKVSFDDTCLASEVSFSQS
Method in brief: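 Intracellular calcium fluorescence, read kinetically every second over 3 min, reports TRH-evoked signalling in HEK293 cells carrying TRHR. Test compounds were added 5 min ahead of a 1 nM TRH challenge.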

[18] = biological target: Androgen receptor (Homo sapiens) (UniProt P10275); test: qHTS assay to identify small molecule agonists of the androgen receptor (AR) signaling pathway in the presence of an antagonist (AID 1259381); further: nearly all actives have a fitted effect of over 15% in size
Androgen receptor (Homo sapiens), sequence (P10275 whole entry, looked up): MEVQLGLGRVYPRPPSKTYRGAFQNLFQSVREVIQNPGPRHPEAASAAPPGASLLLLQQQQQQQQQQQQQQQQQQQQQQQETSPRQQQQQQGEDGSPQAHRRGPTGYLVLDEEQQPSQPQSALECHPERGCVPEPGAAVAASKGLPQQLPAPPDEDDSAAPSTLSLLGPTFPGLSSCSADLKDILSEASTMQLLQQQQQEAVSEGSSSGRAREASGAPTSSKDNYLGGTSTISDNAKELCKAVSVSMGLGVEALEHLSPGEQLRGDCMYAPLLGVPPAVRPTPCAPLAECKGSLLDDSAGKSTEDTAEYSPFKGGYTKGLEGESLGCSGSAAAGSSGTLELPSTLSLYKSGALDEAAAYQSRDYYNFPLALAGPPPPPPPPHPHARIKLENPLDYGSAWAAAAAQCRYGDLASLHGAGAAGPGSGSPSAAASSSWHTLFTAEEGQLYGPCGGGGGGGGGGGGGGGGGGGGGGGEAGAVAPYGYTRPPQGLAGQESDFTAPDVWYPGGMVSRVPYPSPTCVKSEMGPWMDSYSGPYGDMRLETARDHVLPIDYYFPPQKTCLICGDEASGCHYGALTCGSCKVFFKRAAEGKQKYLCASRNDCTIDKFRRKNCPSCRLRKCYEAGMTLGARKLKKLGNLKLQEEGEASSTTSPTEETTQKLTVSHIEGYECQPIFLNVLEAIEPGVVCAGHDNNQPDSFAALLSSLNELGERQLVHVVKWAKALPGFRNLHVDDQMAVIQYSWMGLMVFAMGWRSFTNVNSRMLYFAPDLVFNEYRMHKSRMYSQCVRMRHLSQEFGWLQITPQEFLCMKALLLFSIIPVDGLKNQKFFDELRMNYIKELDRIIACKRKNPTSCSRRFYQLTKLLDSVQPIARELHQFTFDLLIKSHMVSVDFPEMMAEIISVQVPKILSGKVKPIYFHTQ
Method in brief: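 MDA-kb2 cells, 3,000/well, rested 5hr at 37C/0% CO2 → nilutamide 3.0uM final or buffer → compounds, 15 conc. → 16hr at 37C → ONE-Glo, 30min RT → luminescence.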

[19] = biological target: Estrogen receptor beta (Homo sapiens) (UniProt Q92731); test: qHTS assay to identify small molecule antagonists of the estrogen receptor beta (ER-beta) signaling pathway (AID 1259378; active means well fitted inhibition curve with a large enough effect in the signal ratio in the repeat runs, not every such curve was filed as active; the % refers to the signal ratio)
Estrogen receptor beta (Homo sapiens), sequence (Q92731 whole entry, looked up): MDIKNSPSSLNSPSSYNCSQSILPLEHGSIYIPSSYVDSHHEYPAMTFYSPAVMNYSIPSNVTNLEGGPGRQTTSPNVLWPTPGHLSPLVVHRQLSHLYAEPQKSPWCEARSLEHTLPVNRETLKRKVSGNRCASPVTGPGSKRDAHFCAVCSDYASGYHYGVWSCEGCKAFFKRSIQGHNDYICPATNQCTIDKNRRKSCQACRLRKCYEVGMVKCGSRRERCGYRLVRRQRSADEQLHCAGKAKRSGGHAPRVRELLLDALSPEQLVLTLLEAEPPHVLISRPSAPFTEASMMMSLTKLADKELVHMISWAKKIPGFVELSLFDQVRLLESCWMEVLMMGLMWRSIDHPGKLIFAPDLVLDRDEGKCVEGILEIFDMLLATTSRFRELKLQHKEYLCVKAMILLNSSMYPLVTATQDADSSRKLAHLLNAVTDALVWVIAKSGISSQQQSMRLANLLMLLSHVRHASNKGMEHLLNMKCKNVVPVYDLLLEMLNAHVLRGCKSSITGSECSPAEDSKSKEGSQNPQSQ
Method in brief: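 Antagonist mode: compounds added to beta-lactamase reporter HEK293T ER-beta-UAS cells stimulated with E2 (1nM final), 16 hr at 37C. LiveBLAzer B/G FRET substrate, 2 hours room temperature, fluorescence read-out.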

COC(=O)c1ccc2cc(C(=O)OC)ccc2c1
activity change [1]: 6.39% [at 18.9 µM, hits give high values]
Potency [2]: 9.93 µM (active)
activity change, negative = cytotoxicity [3]: 2.92% [at 19 µM]
activity change, negative = cytotoxicity [4]: 0.723% [at 19 µM]
activity change, negative = cytotoxicity [5]: -4.09% [at 19 µM]
activation [6]: 0.0917% [at 19 µM]
cAMP activity change [7]: 3.63% [at 18.9 µM]
activity change, negative = inhibition [8]: -1.02% [at 19 µM]
activity change, negative = cytotoxicity [9]: -3.99% [at 19 µM]
activity change, negative = inhibition [10]: -25.1% [at 18.9 µM]
Potency [11]: inactive
activity change, negative = cytotoxicity [12]: -2.9% [at 19 µM]
viability change, negative = cytotoxic [13]: 0.743% [at 15.8 µM]
activity change, negative = cytotoxicity [14]: 8.9% [at 15.8 µM]
activation [15]: 0.192% [at 15.8 µM]

CC/C=C\CCOC(=O)CCCCC
Potency [1]: inactive
Potency [2]: inactive
Potency [3]: inactive
Potency [4]: inactive
outcome [5]: inactive
Potency [6]: inactive
outcome [7]: inactive
Potency [8]: inactive
Potency [9]: inactive
Potency [16]: inactive
Potency [11]: inactive
Potency [12]: inactive
outcome [13]: inactive
outcome [15]: inactive
outcome [17]: inactive

C[C@@H]1CN(c2c(F)c(F)c3c(=O)c(C(=O)O)cn(C4CC4)c3c2F)C[C@H](C)N1
activity change [1]: 3.53% [at 18.9 µM, hits give high values]
activity change, negative = inhibition [2]: 7.04% [at 19 µM]
activity change, negative = cytotoxicity [3]: 1.23% [at 19 µM]
activity change, negative = cytotoxicity [4]: -0.431% [at 19 µM]
Potency [18]: inactive
activity change, negative = cytotoxicity [5]: 0.873% [at 19 µM]
activation [6]: -0.582% [at 19 µM]
cAMP activity change [7]: -0.3% [at 18.9 µM]
activity change, negative = inhibition [8]: -7.61% [at 19 µM]
activity change, negative = cytotoxicity [9]: 0.208% [at 19 µM]
activation [16]: 4.11% [at 19 µM]
activity change, negative = inhibition [10]: 6.07% [at 18.9 µM]
Potency [11]: inactive
viability change, negative = cytotoxic [13]: 0.903% [at 15.8 µM]
activity change, negative = cytotoxicity [14]: -0.146% [at 15.8 µM]
activation [15]: -1.32% [at 15.8 µM]
activity, negative = inhibition [17]: -3.72% [at 10.5 µM]

COC(C)CCO (configuration not stated)
Potency [1]: inactive
Potency [2]: inactive
Potency [3]: inactive
Potency [4]: inactive
Potency [18]: inactive
outcome [5]: inactive
outcome [7]: inactive
Potency [8]: inactive
Potency [9]: inactive
Potency [16]: inactive
Potency [10]: inactive
Potency [11]: inactive
Potency [12]: inactive
outcome [13]: inactive
outcome [14]: inactive
outcome [15]: inactive
outcome [17]: inactive

Cc1cc2nc(N)sc2cc1C
Potency [1]: inactive
Potency [2]: inactive
Potency [3]: inactive
Potency [4]: 30.9 µM (active)
Potency [18]: inactive
outcome [7]: inactive
Potency [8]: inactive
Potency [9]: inactive
Potency [16]: inactive
Potency [11]: inactive
Potency [12]: inactive
outcome [13]: inactive
outcome [14]: inactive
outcome [15]: inactive

NC(=O)NS(=O)(=O)c1ccc(Cl)cc1
Potency [1]: inactive
Potency [2]: inactive
Potency [3]: inactive
Potency [4]: inactive
Potency [18]: inactive
outcome [5]: inactive
Potency [6]: inactive
outcome [7]: inactive
Potency [8]: inactive
Potency [9]: inactive
Potency [16]: inactive
Potency [10]: inactive
Potency [11]: inactive
outcome [13]: inactive
outcome [14]: inactive
outcome [15]: inactive

CCC(=O)Nc1ccc(O)cc1
Potency [1]: inactive
Potency [2]: inactive
Potency [3]: inactive
Potency [4]: inactive
outcome [5]: inactive
Potency [6]: inactive
outcome [7]: inactive
Potency [8]: inactive
Potency [9]: inactive
Potency [16]: inactive
Potency [10]: inactive
Potency [11]: inactive
Potency [12]: inactive
outcome [13]: inactive
outcome [14]: inactive
outcome [15]: inactive
outcome [17]: inactive

OCc1c2ccccc2cc2ccccc12
Potency [1]: inactive
Potency [2]: inactive
Potency [19]: inactive
Potency [3]: inactive
outcome [5]: inactive
Potency [6]: inactive
outcome [7]: inactive
Potency [9]: inactive
Potency [16]: inactive
Potency [10]: 54.6 µM (active)
Potency [11]: inactive
Potency [12]: inactive
outcome [13]: inactive
outcome [14]: inactive
outcome [15]: inactive
outcome [17]: inactive
